This assay concerns the target Histone deacetylase 2 (Homo sapiens) (UniProt Q92769). As to the kind of experiment: recombinant HDAC2 deacetylase inhibitors – biochemical, HDAC isoform panel, selectivity assay for E-cadherin restoration project, profiling panel (AID 651926). To be noted: recombinant HDAC2, fluorogenic peptide deacetylation; series mostly up to 10 µM.

Activity calls are given as the source filed them. No rule for the calls is given here.

This is an account of results in PubChem BioAssay AID651926 (Vanderbilt Specialized Chemistry Center, 2012).

Sequence of Histone deacetylase 2 (Homo sapiens) (Q92769 whole entry, looked up, canonical isoform): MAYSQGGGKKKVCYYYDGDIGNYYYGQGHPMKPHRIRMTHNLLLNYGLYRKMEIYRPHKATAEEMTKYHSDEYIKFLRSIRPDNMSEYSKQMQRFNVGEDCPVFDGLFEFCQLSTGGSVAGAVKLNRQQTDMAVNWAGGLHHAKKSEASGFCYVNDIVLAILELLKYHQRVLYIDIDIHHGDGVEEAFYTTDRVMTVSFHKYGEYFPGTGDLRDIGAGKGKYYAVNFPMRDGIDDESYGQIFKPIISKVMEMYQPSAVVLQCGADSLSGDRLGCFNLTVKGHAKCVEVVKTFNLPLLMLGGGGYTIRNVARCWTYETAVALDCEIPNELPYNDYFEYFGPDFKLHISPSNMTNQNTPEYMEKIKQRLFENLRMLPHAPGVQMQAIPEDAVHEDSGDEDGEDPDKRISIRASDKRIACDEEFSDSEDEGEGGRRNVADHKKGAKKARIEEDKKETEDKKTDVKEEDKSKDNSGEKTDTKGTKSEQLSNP

`O=C(NCCCNC(=O)c1ccc[nH]c1=O)c1cc(-c2ccccc2)on1`: the outcome was inactive.
